Sampled rows, rich in hits. Any-hit rate of the full collection: about 7.8%.
HCMV inh – blocks human cytomegalovirus replication; HFF cells, HCMV-luciferase reporter, 72 h; stronger effect = lower value; activity change, negative = inhibition, % at 57.5 µM; hit rate 4.5% among 410,000; in the data active = activity change below about -60%; inconclusive = no clear call, values can overlap the other calls; inactive = above about -39%
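Luciferase read-out from HCMV-luciferase-infected HFFs (MOI 1 PFU/cell) 72 h post infection at 37C; compounds added after 16 h cell attachment; activity normalized between buffer-only basal and Salinomycin (10uM) inhibitor controls.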
VACV Venus inh – vaccinia inhibition (Venus reporter); Vaccinia virus Venus reporter expression, fluorescence; Potency, µM (series often up to 36.5 µM), for inactives: at the highest dose activity change, negative = inhibition, hits mostly inhibitors; hit rate 0.46% among 330,000; calls by dose curve; tested in A549 cells; note: potency is the fitted concentration of half-maximal effect; nearly all actives have a fitted effect of over 30% in size
HCV inh – inhibitors of hepatitis C virus infection | Huh7.5.1 HCVcc-Cre infection, luciferase reporter, 44 h | Potency, µM (top dose mostly 41.8 µM), for the others: top-dose activity change, negative = inhibition, usual class: inhibitors | hit rate 3.4% among 340,000 | AID 651820; active = well fitted inhibition curve with a large enough effect; inconclusive = small, poorly fitted or top-dose-only effect, or another doubt; inactive = no such curve, though single readings can be large or run the other way; note: potency is the fitted concentration of half-maximal effect
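Reporter virus HCVcc-Cre (~0.5 moi) infects cells exposed to compound; seeding density 1,000 cells/well with 4 h settling beforehand. Luminescence, 15 sec read, taken 44 h post-infection following a 15 min RT substrate incubation.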
LASV entry inh – inhibitors of Lassa virus binding or cell entry | Lassa virus pseudotype entry inhibition, cell reporter | Potency, µM (highest dose often 37.9 µM), inactives show at the highest dose activity change, negative = inhibition, hits mostly inhibitors | hit rate 1.2% among 300,000 | AID 540256; calls by dose curve; tested in HEK293 cells; note: potency is the fitted concentration of half-maximal effect; nearly all actives have a fitted effect of over 50% in size
MARV entry inh – blocks Marburg virus binding to or entry into cells; hit rate 1.8% among 300,000; AID 540276; Potency, µM (doses to about 37.8 µM), for the others: top-dose activity change, negative = inhibition, most hits filed as inhibitors; Marburg virus pseudotyped entry inhibition, cell reporter; calls by dose curve; tested in HEK293 cells; note: potency is the fitted concentration of half-maximal effect
Vaccinia mCherry – inhibitors of vaccinia virus infection (mCherry reporter signal) | Vaccinia virus mCherry reporter infection, fluorescence | Potency, µM (top dose mostly 36.5 µM), for inactives: top-dose activity change, negative = inhibition, usual class: inhibitors | hit rate 0.63% among 310,000 | AID 720579; calls by dose curve; tested in A549 cells; note: potency is the fitted concentration of half-maximal effect; nearly all actives have a fitted effect of over 35% in size
* hit, by the source's call; i = inactive; ? = inconclusive; . = no result given; ! = not active in a repeat; [ ] = remark or other dose. % is set by controls: 0 for no effect and ±100 for the full control effect.

SMILES	HCMV inh	VACV Venus inh	HCV inh	LASV entry inh	MARV entry inh	Vaccinia mCherry
O=C(CS(=O)c1ccccc1[N+](=O)[O-])Oc1ccc(Br)cc1 (stereo not given)	-30.2	-3.4%	15.2%	0.6%[46.1 µM]	17.8%[46.1 µM]	-1.5%
COc1ccc(-c2csc(Nc3ncccc3C)n2)cc1OC	45.2	-21.9%	2.24µM*	?	1.4%	.
COC(=O)Nc1ccc(S(=O)(=O)Nc2ccc(O)cc2)cc1	-66.7*	-21.5%	?	-28.4%	7.5%	-15.5%
Cc1nonc1C(=O)N/N=C/c1ccncc1	14.0	-6.6%	4.7%	.	.	i
CC(C#N)Sc1ccc(S(=O)(=O)N(C)C2CCCCC2)cn1 (stereo not given)	-61.6*	.	7.4%	.	.	.
CSc1ccc(CCNC(=O)C2CCN(c3nc4ccccc4nc3C(F)(F)F)CC2)cc1	13.1	?	.	5.4%[46.1 µM]	.	?
COc1ccc(CC(=O)Nc2nc(C)cs2)cc1OC	-69.9*	?	?	-1.1%	?	?
COc1ccccc1CNc1nc(NCc2cccc(OC)c2OC)c2sccc2n1	-82.6*	-13.1%	.	.	.	-10.0%
CC1CCN(c2ccc(C(=O)NCc3ccco3)cc2[N+](=O)[O-])CC1	-20.5	-20.3%	?	6.51µM*	?	i
CCOc1ccccc1NC(=O)c1ccc(F)c(S(=O)(=O)N2CCN(c3ccc(F)cc3)CC2)c1	?	-16.5%	.	-9.5%[46.1 µM]	.	-24.7%
Cc1ccc(NC(=O)Nc2cccs2)c(C)c1	-10.0	-0.7%[7.34 µM]	.	.	9.5%[46.1 µM]	-11.4%[7.34 µM]
C(=N\Nc1nc2ccccc2[nH]1)/c1ccccc1	51.6	-29.5%	-19.7%	-0.7%	-1.5%	-27.1%
c1ccc(C2(NC3=NCCO3)CCCCC2)cc1	-37.9	3.98µM*	.	.	.	?
Cn1cnnc1SCC(=O)Nc1cc(C(=O)O)cc(C(=O)O)c1	-0.7	-7.1%	.	12.7%[46.1 µM]	.	5.1%
Cc1cccc(CSc2nc3c(sc4ccccc43)c(=O)n2CCC(=O)NC(C)C)c1	-60.8*	-3.4%	.	21.9%[46.1 µM]	13.1%[46.1 µM]	-11.6%
Cc1cccn2c(=O)c(/C=C(\C#N)c3nc4ccccc4n3C)c(Oc3ccc(Br)cc3)nc12	-11.8	6.3%	.	-0.7%[46.1 µM]	17.4%[46.1 µM]	-2.6%
CCOCC(=O)NC1CCc2cc(OC)c(OC)c(OC)c2-c2ccc(SC)c(=O)cc21 (stereo not given)	-66.2*	?	-21.7%	?	-16.8%	-23.5%
Cc1cccc(Oc2nc3c(C)cccn3c(=O)c2/C=C(\C#N)c2nc3ccccc3[nH]2)c1	21.0	-7.2%	.	23.9%[46.1 µM]	.	5.6%
O=C(CCc1cn(Cc2ccc(F)cc2)c2ccccc12)NCCc1ccc(Cl)cc1	93.3	-5.8%	.	13.6%[46.1 µM]	.	-9.9%
Cc1cccc(C)c1NC(=O)CSc1nc2ccccc2c(=O)[nH]1	35.3	.	?	-5.0%	2.3%	.
COC(=O)[C@H](C)N1CC=CCOc2c(Cl)cc(Cl)cc2[S+]1(=O)[O-]	.	.	.	-4.2%[46.1 µM]	.	.
Cc1ccc(C(=O)Oc2csc(=S)n2C(=O)c2ccc(C)cc2)cc1	-61.6*	-2.6%	10.7%	-14.8%	5.3%	-6.8%
CC(C)c1ccc(OCc2cccc(C(=O)N/N=C/c3cccnc3)c2)cc1	171.4	-17.1%	?	?	1.41µM*	-22.3%
Cc1cccc2cc3c(N)c(C#N)sc3nc12	-63.5*	-7.9%	?	-17.7%	?	3.5%
O=C(Cn1ncc(Cl)c(Cl)c1=O)N1CCN(Cc2ccccc2)CC1	-82.6*	.	3.55µM*	.	.	.
O=[N+]([O-])c1ccc(N2CCOCC2)c2c1no[n+]2[O-]	-101.4*	55.0%	.	.	.	?

Compound activity: PubChem BioAssay, National Center for Advancing Translational Sciences (NCATS)
